± gives the standard deviation of the averaged measurements.
test system: Escherichia coli Nissle 1917; experiment: area under OmniLog respiration curve over 48 h (OmniLog units x h); higher = more growth / nutrient utilisation; extreme values may be limits of the assay; conditions: nutrient role: C-Source, carbohydrate; incubation: 48 h, 37 °C
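Wherever DuctApe activity index of respiration/growth curve (0 no growth to 9 maximum) is given: biolog PM4 phosphorus and sulfur plates, tetrazolium violet dye reduction read in the OmniLog every 15 min, kinetic curves scored by DuctApe, each plate run in triplicate.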

| SMILES | area under OmniLog respiration curve |
| --- | --- |
| CO[C@H]1O[C@H](CO)[C@@H](O)[C@H](O)[C@@H]1O [a-Methyl-D-Mannoside] | 16.9 ± 21 |
| CC(=O)N[C@@H](CO)[C@@H](O)[C@H](O)[C@H](O)CO [N-Acetyl-D-Glucosaminitol] | 4.72 |
| O=C[C@H](O)[C@@H](O)[C@H](O)[C@H](O)CO[C@@H]1O[C@H](CO)[C@@H](O)[C@H](O)[C@H]1O [Gentiobiose] | 475 ± 820 |
| OC[C@H]1O[C@H](OC[C@H]2O[C@H](O[C@]3(CO)O[C@H](CO)[C@@H](O)[C@@H]3O)[C@H](O)[C@@H](O)[C@@H]2O)[C@H](O)[C@@H](O)[C@H]1O [D-Raffinose] | 6090 ± 450 |

same assay, conditions: nutrient role: C-Source, carboxylic acid; incubation: 48 h, 37 °C

| SMILES | area under OmniLog respiration curve |
| --- | --- |
| CC(O)(CC(=O)O)C(=O)O (stereo not drawn) [Citramalic acid] | 4.72 |
| O=C(O)CCC(=O)O [Succinic acid] | 9020 ± 680 |
| CCCCCC(=O)O [Caproic acid] | 4.72 |
| O=C(O)C(O)C(O)C(=O)O (stereo not drawn) [m-Tartaric acid] | 4.72 |
| O=C(O)[C@@H](O)[C@H](O)[C@H](O)[C@@H](O)C(=O)O [Mucic acid] | 8240 ± 630 |
| CCC(=O)O [Propionic acid] | 7450 ± 300 |
| O=CC(=O)O [Glyoxylic acid] | 5490 ± 480 |
| O=C(O)CO [Glycolic acid] | 7210 ± 370 |
| O=C(O)c1ccc(O)cc1 [4-Hydroxybenzoic acid] | 4.72 |
| CCCC(=O)C(=O)O [a-Keto-Valeric acid] | 4.72 |
| O=C1CC[C@@H](C(=O)O)O1 [a-Hydroxyglutaric acid-g-Lactone] | 4.72 |
| O=C(O)c1ccccc1O [2-Hydroxybenzoic acid] | 4.72 |
| O=C(O)[C@@H](O)[C@@H](O)[C@H](O)[C@@H](O)C(=O)O [D-Saccharic acid] | 9150 ± 780 |

same assay, conditions: nutrient role: sole nitrogen source (pyruvate carbon); incubation: 48 h, 37 °C

| SMILES | area under OmniLog respiration curve |
| --- | --- |
| N[C@@H](Cc1ccc(O)cc1)C(=O)O [L-Tyrosine] | 1110 ± 450 |
| C[C@H](N)C(=O)N[C@@H](CCC(=O)O)C(=O)O | 8550 ± 1300 |
| C[C@H](N)C(=O)N[C@@H](CC(=O)O)C(=O)O | 9150 ± 1000 |
| Cc1c[nH]c(=O)[nH]c1=O [Thymine] | 67 ± 110 |
| NCC(=O)N[C@@H](CC(N)=O)C(=O)O | 8340 ± 1500 |
| C[C@H](N)C(=O)N[C@H](C(=O)O)[C@@H](C)O | 7530 ± 1100 |
| NCCCCN=C(N)N [Agmatine] | 336 ± 570 |
| NCCc1c[nH]cn1 [Histamine] | 5.03 ± 0.54 |

same assay, conditions: nutrient role: sole phosphorus source (pyruvate carbon); incubation: 48 h, 37 °C

| SMILES | area under OmniLog respiration curve |
| --- | --- |
| O=C(O)COP(=O)(O)O [Phospho-Glycolic acid] | 9060 ± 940 |
| C[C@@H](OP(=O)(O)O)[C@H](N)C(=O)O [O-Phospho-L-Threonine] | 9330 ± 620 |
| N[C@@H](Cc1ccc(OP(=O)(O)O)cc1)C(=O)O [O-Phospho-L-Tyrosine] | 8920 ± 320 |
| N[C@H](COP(=O)(O)O)C(=O)O [O-Phospho-D-Serine] | 9260 ± 670 |
| Nc1ncnc2c1ncn2[C@@H]1O[C@H](CO)[C@@H](OP(=O)(O)O)[C@H]1O [Adenosine 3`-Monophosphate] | 9700 ± 640 |
| Cc1cn([C@H]2C[C@H](OP(=O)(O)O)[C@@H](CO)O2)c(=O)[nH]c1=O [Thymidine 3`-Monophosphate] | 8940 ± 450 |

same assay, conditions: nutrient role: sole sulfur source (pyruvate carbon); incubation: 48 h, 37 °C

| SMILES | area under OmniLog respiration curve |
| --- | --- |
| Nc1ccc(S(=O)(=O)O)cc1 [p-Aminobenzene Sulfonic acid] | 550 ± 470 |
| NC(=O)CCCCC1CCSS1 (racemic) [DL-Lipoamide] | 561 ± 220 |
| O=S(O)(O)=S [Thiosulfate] | 6770 ± 170 |
| NCCS(=O)O [Hypotaurine] | 7620 ± 90 |
| N[C@@H](CS(=O)(=O)O)C(=O)O [L-Cysteic acid] | 5920 ± 240 |

test system: Escherichia coli Nissle 1917; experiment: DuctApe activity index of respiration/growth curve (0 no growth to 9 maximum) (index 0-9); higher = more growth / nutrient utilisation, active = 3 or more; extreme values may be limits of the assay; conditions: nutrient role: C-Source, carbohydrate; incubation: 48 h, 37 °C

| SMILES | DuctApe activity index |
| --- | --- |
| CO[C@H]1O[C@H](CO)[C@@H](O)[C@H](O)[C@@H]1O [a-Methyl-D-Mannoside] | 0 (inactive) |
| CC(=O)N[C@@H](CO)[C@@H](O)[C@H](O)[C@H](O)CO [N-Acetyl-D-Glucosaminitol] | 0 (inactive) |
| O=C[C@H](O)[C@@H](O)[C@H](O)[C@H](O)CO[C@@H]1O[C@H](CO)[C@@H](O)[C@H](O)[C@H]1O [Gentiobiose] | 1 (inactive) |
| OC[C@H]1O[C@H](OC[C@H]2O[C@H](O[C@]3(CO)O[C@H](CO)[C@@H](O)[C@@H]3O)[C@H](O)[C@@H](O)[C@@H]2O)[C@H](O)[C@@H](O)[C@H]1O [D-Raffinose] | 7 (active) |

same assay, conditions: nutrient role: C-Source, carboxylic acid; incubation: 48 h, 37 °C

| SMILES | DuctApe activity index |
| --- | --- |
| CC(O)(CC(=O)O)C(=O)O (stereo not drawn) [Citramalic acid] | 0 (inactive) |
| O=C(O)CCC(=O)O [Succinic acid] | 8.67 (active) |
| CCCCCC(=O)O [Caproic acid] | 0 (inactive) |
| O=C(O)C(O)C(O)C(=O)O (stereo not drawn) [m-Tartaric acid] | 0 (inactive) |
| O=C(O)[C@@H](O)[C@H](O)[C@H](O)[C@@H](O)C(=O)O [Mucic acid] | 8.33 (active) |
| CCC(=O)O [Propionic acid] | 8 (active) |
| O=CC(=O)O [Glyoxylic acid] | 7 (active) |
| O=C(O)CO [Glycolic acid] | 7.67 (active) |
| O=C(O)c1ccc(O)cc1 [4-Hydroxybenzoic acid] | 0 (inactive) |
| CCCC(=O)C(=O)O [a-Keto-Valeric acid] | 0 (inactive) |
| O=C1CC[C@@H](C(=O)O)O1 [a-Hydroxyglutaric acid-g-Lactone] | 0 (inactive) |
| O=C(O)c1ccccc1O [2-Hydroxybenzoic acid] | 0 (inactive) |
| O=C(O)[C@@H](O)[C@@H](O)[C@H](O)[C@@H](O)C(=O)O [D-Saccharic acid] | 8.67 (active) |

— the supplement of paper PMC9801561
